The record followed here is PubChem BioAssay (NCI).

The panel holds about 83,000 compounds, 20% with a hit somewhere; the sample as a whole holds those more often.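 Treatment: one concentration, 48 hours, 96-well format. Scoring: percent growth, with anything below 10 considered active.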 Values without a mark were called inactive. Calls of active or inactive are those of the source.

This assay has as its system TK-10 renal. The assay can be described thus: NCI-60 one-dose screen, 48 h (100 = growth as untreated, 0 = no growth, -100 = all killed). The settings on record: 10 µM unless noted.
Consider `CC(C)OC(=O)c1ccc2[nH]c(O)c(C(=Nc3ccc(N(C)C(=O)CN4CCN(C)CC4)cc3)c3ccccc3)c2c1`, for which the growth is -90.5% (active).

Turning to `O=C1C(Cl)=C(Nc2ccc(O)cc2)C(=O)N1Cc1ccc(Cl)cc1`, the growth was 63.2%.

For `COc1cc(OC)c2sc(-c3ccc(-n4cncc4-c4ccc(OC)c(OC)c4)cc3)nc2c1`, the growth was 71.9%.

Take `CCN(CC)C(=S)SC(SC(=S)N(CC)CC)C(=O)c1nnn(-c2ccc([N+](=O)[O-])cc2)c1C`: the growth was 107%.

Regarding `COc1cccc(CNc2ncnc3c2ncn3C2OC(CO)C(O)C2O)c1O` (stereo not drawn), the growth was 6.39% (active).

With `CC(C)c1ccc(COCc2cc(CN3CCCC3)c(O)c3ncccc23)cc1`, the growth was 4.79% (active).

Consider `O=C(NCc1ccccc1)Nc1ccccc1CNc1nc(Nc2ccc(OCCN3CCCC3)cc2)ncc1Cl`, for which the growth is 110%.

`Cc1ccc(-n2c(=S)[nH]c3sc4c(c3c2=O)CCC(=O)C4)cc1`: the growth is 83.5%.

As to `Oc1c(Cl)cc(Cl)cc1/C=N/Nc1nnc(N/N=C/c2cc(Cl)cc(Cl)c2O)c2ccccc12`, the growth was 37.8%.

On to `CCCCCCC1(C)NCCO1` (stereo not drawn), for which the growth is 111%.

In the case of `Clc1ccc2c(c1)N(c1ncnc3ccc(-c4cnc5[nH]ncc5c4)cc13)CC2`, the growth was 13.9%.

For the molecule `COC(=O)c1cc(-c2ccc(S(C)(=O)=O)cc2)[nH]c1N/N=C/c1c(Cl)cccc1Cl`, the growth was 19.2%.

Turning to `C=CCn1c(SCC(=O)Nc2ccc(C(=O)/C=C/c3ccc(Cl)cc3)cc2)nnc1-c1cc(-c2ccc(S(N)(=O)=O)cc2)nc2ccccc12`, the growth is 99.9%.
